PubChem BioAssay AID1159580 (chemical genetic matrix, 2015)
About 2,000 (36%) of roughly 5,500 compounds were called active. Roughly 18% stayed inconclusive and do not appear here. The list shows a part of the results. Unmarked numbers belong to inactive results. Rule as the data show it: active = normalized growth mostly below about 0.91 (no sharp cut-off); inconclusive = no clear call, values can overlap the other calls; inactive = mostly above about 0.92.

Test: chemical genetic growth profiling, strain panel (AID 1159580);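 also: tested at 20 µM; growth read once vehicle control cultures reached saturation at 30 °C; 1 = growth at the plate median or of vehicle wells; lower values mean less growth of the strain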
Conditions: growth OD

**Q.** For `CCCc1nn(C)c2c(=O)[nH]c(-c3cc(S(=O)(=O)N4CCN(C)CC4)ccc3OCC)nc12`, which normalized growth (S. cerevisiae deletion strains, locus YJR075W, strain HOC1, active compounds read low) is on record?
**A.** 1.02

**Q.** What about the normalized growth (S. cerevisiae deletion strains, locus YKL009W, strain mrt4, active compounds read low) of the same compound?
**A.** 1.01

**Q.** And the normalized growth (S. cerevisiae deletion strains, locus YKL068W, active compounds read low)?
**A.** 0.995

**Q.** What about the normalized growth (S. cerevisiae deletion strains, locus YKL085W, strain MDH1 (second series), active compounds read low) of the same compound?
**A.** 0.996

**Q.** What about the normalized growth (S. cerevisiae deletion strains, locus YKL085W, strain MDH1, active compounds read low) of the same compound?
**A.** 0.996

**Q.** What about the normalized growth (S. cerevisiae deletion strains, locus YKL160W, strain elf1, active compounds read low) of the same compound?
**A.** 0.999

**Q.** What about the normalized growth (S. cerevisiae deletion strains, locus YKL190W, strain CNB1, active compounds read low) of the same compound?
**A.** 1.02

**Q.** And the normalized growth (S. cerevisiae deletion strains, locus YKR001C, strain vps1, active compounds read low)?
**A.** 0.64 (active)

**Q.** What about the normalized growth (S. cerevisiae deletion strains, locus YKR026C, strain gcn3, active compounds read low) of the same compound?
**A.** 1

**Q.** What about the normalized growth (S. cerevisiae deletion strains, locus YKR091W, strain srl3, active compounds read low) of the same compound?
**A.** 0.987

**Q.** What about the normalized growth (S. cerevisiae deletion strains, locus YLL001W, strain dnm1, active compounds read low) of the same compound?
**A.** 0.992

**Q.** And the normalized growth (S. cerevisiae deletion strains, locus YLL026W, active compounds read low)?
**A.** 0.985

**Q.** What about the normalized growth (S. cerevisiae deletion strains, locus YLL041C, strain sdh2, active compounds read low) of the same compound?
**A.** 0.992

**Q.** And the normalized growth (S. cerevisiae deletion strains, locus YLR027C, strain aat2, active compounds read low)?
**A.** 0.992

**Q.** And the normalized growth (S. cerevisiae deletion strains, locus YLR039C, strain RIC1, active compounds read low)?
**A.** 1.02

**Q.** What about the normalized growth (S. cerevisiae deletion strains, locus YLR058C, strain SHM2, active compounds read low) of the same compound?
**A.** 1.02

**Q.** And the normalized growth (S. cerevisiae deletion strains, locus YLR102C, strain apc9, active compounds read low)?
**A.** 0.988

**Q.** What about the normalized growth (S. cerevisiae deletion strains, locus YLR113W, strain HOG1, active compounds read low) of the same compound?
**A.** 1.03

**Q.** What about the normalized growth (S. cerevisiae deletion strains, locus YLR221C, strain rsa3, active compounds read low) of the same compound?
**A.** 0.988

**Q.** And the normalized growth (S. cerevisiae deletion strains, locus YLR258W, strain gsy2, active compounds read low)?
**A.** 0.984

**Q.** What about the normalized growth (S. cerevisiae deletion strains, locus YLR262C, strain YPT6 (second series), active compounds read low) of the same compound?
**A.** 0.986

**Q.** What about the normalized growth (S. cerevisiae deletion strains, locus YLR262C, strain YPT6, active compounds read low) of the same compound?
**A.** 1.05

**Q.** And the normalized growth (S. cerevisiae deletion strains, locus YLR268W, strain sec22, active compounds read low)?
**A.** 0.993

**Q.** And the normalized growth (S. cerevisiae deletion strains, locus YLR320W, strain mms22, active compounds read low)?
**A.** 0.986

**Q.** And the normalized growth (S. cerevisiae deletion strains, locus YLR330W, strain CHS5, active compounds read low)?
**A.** 1.02

**Q.** And the normalized growth (S. cerevisiae deletion strains, locus YLR342W, strain FKS1 (second series), active compounds read low)?
**A.** 1.03

**Q.** What about the normalized growth (S. cerevisiae deletion strains, locus YLR342W, strain FKS1, active compounds read low) of the same compound?
**A.** 0.99

**Q.** What about the normalized growth (S. cerevisiae deletion strains, locus YLR357W, strain rsc2, active compounds read low) of the same compound?
**A.** 0.983

**Q.** What about the normalized growth (S. cerevisiae deletion strains, locus YLR370C, strain arc18, active compounds read low) of the same compound?
**A.** 0.988

**Q.** What about the normalized growth (S. cerevisiae deletion strains, locus YLR371W, strain rom2, active compounds read low) of the same compound?
**A.** 0.978

**Q.** And the normalized growth (S. cerevisiae deletion strains, locus YLR384C, strain iki3, active compounds read low)?
**A.** 0.981

**Q.** And the normalized growth (S. cerevisiae deletion strains, locus YLR418C, strain cdc73, active compounds read low)?
**A.** 0.987

**Q.** What about the normalized growth (S. cerevisiae deletion strains, locus YML016C, strain PPZ1, active compounds read low) of the same compound?
**A.** 1.02

**Q.** And the normalized growth (S. cerevisiae deletion strains, locus YML032C, strain rad52, active compounds read low)?
**A.** 1

**Q.** What about the normalized growth (S. cerevisiae deletion strains, locus YML120C, strain ndi1, active compounds read low) of the same compound?
**A.** 0.995

**Q.** And the normalized growth (S. cerevisiae deletion strains, locus YML124C, strain tub3, active compounds read low)?
**A.** 0.99

**Q.** What about the normalized growth (S. cerevisiae deletion strains, locus YMR058W, strain fet3, active compounds read low) of the same compound?
**A.** 0.999

**Q.** What about the normalized growth (S. cerevisiae deletion strains, locus YMR078C, strain ctf18, active compounds read low) of the same compound?
**A.** 1.01

**Q.** What about the normalized growth (S. cerevisiae deletion strains, locus YMR125W, strain sto1, active compounds read low) of the same compound?
**A.** 0.981

**Q.** And the normalized growth (S. cerevisiae deletion strains, locus YMR129W, active compounds read low)?
**A.** 0.974

**Q.** And the normalized growth (S. cerevisiae deletion strains, locus YMR205C, strain PFK2, active compounds read low)?
**A.** 0.981

**Q.** And the normalized growth (S. cerevisiae deletion strains, locus YMR223W, strain ubp8, active compounds read low)?
**A.** 1

**Q.** What about the normalized growth (S. cerevisiae deletion strains, locus YMR231W, strain pep5, active compounds read low) of the same compound?
**A.** 0.988

**Q.** What about the normalized growth (S. cerevisiae deletion strains, locus YMR263W, strain SAP30, active compounds read low) of the same compound?
**A.** 1.03

**Q.** What about the normalized growth (S. cerevisiae deletion strains, locus YMR307W, strain GAS1, active compounds read low) of the same compound?
**A.** 1.1

**Q.** What about the normalized growth (S. cerevisiae deletion strains, locus YNL067W, strain RPL9B, active compounds read low) of the same compound?
**A.** 1.03

**Q.** What about the normalized growth (S. cerevisiae deletion strains, locus YNL071W, strain lat1, active compounds read low) of the same compound?
**A.** 0.991

**Q.** And the normalized growth (S. cerevisiae deletion strains, locus YNL128W, strain TEP1, active compounds read low)?
**A.** 1.02

**Q.** What about the normalized growth (S. cerevisiae deletion strains, locus YNL153C, strain GIM3, active compounds read low) of the same compound?
**A.** 1.02

**Q.** What about the normalized growth (S. cerevisiae deletion strains, locus YNL183C, strain NPR1, active compounds read low) of the same compound?
**A.** 0.978

**Q.** And the normalized growth (S. cerevisiae deletion strains, locus YNL209W, strain ssb2, active compounds read low)?
**A.** 0.99

**Q.** And the normalized growth (S. cerevisiae deletion strains, locus YNL233W, strain BNI4, active compounds read low)?
**A.** 1.02

**Q.** And the normalized growth (S. cerevisiae deletion strains, locus YNL248C, strain rpa49, active compounds read low)?
**A.** 0.981

**Q.** What about the normalized growth (S. cerevisiae deletion strains, locus YNL250W, strain rad50, active compounds read low) of the same compound?
**A.** 0.995

**Q.** What about the normalized growth (S. cerevisiae deletion strains, locus YNL271C, strain bni1, active compounds read low) of the same compound?
**A.** 0.99

**Q.** And the normalized growth (S. cerevisiae deletion strains, locus YNL298W, strain CLA4, active compounds read low)?
**A.** 0.984

**Q.** What about the normalized growth (S. cerevisiae deletion strains, locus YNL307C, strain MCK1, active compounds read low) of the same compound?
**A.** 0.995

**Q.** And the normalized growth (S. cerevisiae deletion strains, locus YNL322C, strain KRE1 (second series), active compounds read low)?
**A.** 0.982

**Q.** And the normalized growth (S. cerevisiae deletion strains, locus YNL322C, strain KRE1, active compounds read low)?
**A.** 1.01

**Q.** What about the normalized growth (S. cerevisiae deletion strains, locus YNR049C, strain mso1, active compounds read low) of the same compound?
**A.** 0.992

**Q.** What about the normalized growth (S. cerevisiae deletion strains, locus YNR052C, strain pop2, active compounds read low) of the same compound?
**A.** 1

**Q.** What about the normalized growth (S. cerevisiae deletion strains, locus YOL006C, strain TOP1, active compounds read low) of the same compound?
**A.** 1.1

**Q.** What about the normalized growth (S. cerevisiae deletion strains, locus YOL012C, strain htz1) of the same compound?
**A.** 0.868

**Q.** And the normalized growth (S. cerevisiae deletion strains, locus YOL147C, strain pex11, active compounds read low)?
**A.** 0.985

**Q.** And the normalized growth (S. cerevisiae deletion strains, locus YOR001W, strain rrp6, active compounds read low)?
**A.** 0.999

**Q.** And the normalized growth (S. cerevisiae deletion strains, locus YOR061W, strain CKA2, active compounds read low)?
**A.** 1.02

**Q.** What about the normalized growth (S. cerevisiae deletion strains, locus YOR069W, strain VPS5, active compounds read low) of the same compound?
**A.** 1.02

**Q.** And the normalized growth (S. cerevisiae deletion strains, locus YOR070C, strain gyp1, active compounds read low)?
**A.** 0.984

**Q.** And the normalized growth (S. cerevisiae deletion strains, locus YOR080W, strain dia2, active compounds read low)?
**A.** 0.996

**Q.** And the normalized growth (S. cerevisiae deletion strains, locus YOR083W, strain WHI5, active compounds read low)?
**A.** 0.987

**Q.** What about the normalized growth (S. cerevisiae deletion strains, locus YOR106W, strain vam3, active compounds read low) of the same compound?
**A.** 0.987

**Q.** What about the normalized growth (S. cerevisiae deletion strains, locus YOR136W, strain idh2, active compounds read low) of the same compound?
**A.** 0.991

**Q.** What about the normalized growth (S. cerevisiae deletion strains, locus YOR144C, strain elg1, active compounds read low) of the same compound?
**A.** 0.986

**Q.** What about the normalized growth (S. cerevisiae deletion strains, locus YOR184W, strain ser1, active compounds read low) of the same compound?
**A.** 0.988

**Q.** And the normalized growth (S. cerevisiae deletion strains, locus YOR231W, strain MKK1, active compounds read low)?
**A.** 1.03

**Q.** And the normalized growth (S. cerevisiae deletion strains, locus YOR265W, strain rbl2, active compounds read low)?
**A.** 1

**Q.** What about the normalized growth (S. cerevisiae deletion strains, locus YOR270C, strain vph1, active compounds read low) of the same compound?
**A.** 0.983

**Q.** What about the normalized growth (S. cerevisiae deletion strains, locus YOR290C, strain snf2, active compounds read low) of the same compound?
**A.** 1

**Q.** What about the normalized growth (S. cerevisiae deletion strains, locus YOR316C, strain cot1, active compounds read low) of the same compound?
**A.** 0.991

**Q.** What about the normalized growth (S. cerevisiae deletion strains, locus YPL051W, strain arl3, active compounds read low) of the same compound?
**A.** 0.993

**Q.** What about the normalized growth (S. cerevisiae deletion strains, locus YPL055C, strain LGE1, active compounds read low) of the same compound?
**A.** 1.05

**Q.** What about the normalized growth (S. cerevisiae deletion strains, locus YPL078C, strain atp4, active compounds read low) of the same compound?
**A.** 0.994

**Q.** And the normalized growth (S. cerevisiae deletion strains, locus YPL106C, strain sse1, active compounds read low)?
**A.** 0.977

**Q.** What about the normalized growth (S. cerevisiae deletion strains, locus YPL240C, strain hsp82, active compounds read low) of the same compound?
**A.** 0.997

**Q.** What about the normalized growth (S. cerevisiae deletion strains, locus YPL241C, strain CIN2, active compounds read low) of the same compound?
**A.** 1.02

**Q.** And the normalized growth (S. cerevisiae deletion strains, locus YPL256C, strain CLN2, active compounds read low)?
**A.** 1.05

**Q.** What about the normalized growth (S. cerevisiae deletion strains, locus YPR119W, strain clb2, active compounds read low) of the same compound?
**A.** 0.986

**Q.** And the normalized growth (S. cerevisiae deletion strains, locus YPR141C, strain kar3, active compounds read low)?
**A.** 0.993

**Q.** What about the normalized growth (S. cerevisiae deletion strains, locus YPR163C, strain tif3, active compounds read low) of the same compound?
**A.** 0.982

**Q.** What about the normalized growth (S. cerevisiae deletion strains, locus YPR167C, strain met16, active compounds read low) of the same compound?
**A.** 0.988

**Q.** And the normalized growth (S. cerevisiae deletion strains, strain wtn01, active compounds read low)?
**A.** 0.998

**Q.** What about the normalized growth (S. cerevisiae strains, strain wild type, active compounds read low) of the same compound?
**A.** 1.01
